Rows were chosen to be rich in hits. Some 1.5% of all compounds tested hit in one or more screens of this group.
ANO1 activ = activators or potentiators of mouse TMEM16A chloride channel | Q8BHY3 | HEK293 TMEM16A/YFP-H148Q/I152L, iodide quench fluorescence; active compounds read low | B-score at 10 µM | 340,000 compounds, 0.3% hits;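 active means fluorescence-ratio B-score plate-corrected deviation score at least 3 library SD below zero, with starting fluorescence score within 5 deviations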;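 further: channel opened by trigger with iodide after compound preincubation; score built on the fluorescence ratio of max minus min over baseline; more negative score means more quench and so TMEM16A activation or potentiation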
TMEM16A inh = blocks the mouse calcium-activated chloride channel TMEM16A; Q8BHY3; HEK293 TMEM16A/YFP iodide influx fluorescence, ionomycin; normalized B-score (activity score, 25-100; higher = stronger inhibition) at 10 µM; 310,000 compounds, 1.2% hits; AID 588511;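 active means ratio plate-corrected score three or more library SD toward inhibition, starting fluorescence score within five deviations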;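 further: score derived from kinetic fluorescence span divided by baseline fluorescence per well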
ABCB6 inh MLPCN = human ABCB6 transporter inhibition; Q9NP58; K562-ABCB6 porphyrin accumulation, flow cytometry, 1 h; active compounds read low; fluorescence ratio to DMSO, % at 10 µM; 360,000 compounds, 0.19% hits; AID 602162;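 active means fluorescence ratio to DMSO below 75%, the collection mean minus 3 SD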;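 further: signal is porphyrin accumulated inside mitochondria; 100% equals median channel fluorescence of DMSO control wells; lower ratio means ABCB6 inhibition with less porphyrin fluorescence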
Target sequence (Q9NP58 whole entry, looked up): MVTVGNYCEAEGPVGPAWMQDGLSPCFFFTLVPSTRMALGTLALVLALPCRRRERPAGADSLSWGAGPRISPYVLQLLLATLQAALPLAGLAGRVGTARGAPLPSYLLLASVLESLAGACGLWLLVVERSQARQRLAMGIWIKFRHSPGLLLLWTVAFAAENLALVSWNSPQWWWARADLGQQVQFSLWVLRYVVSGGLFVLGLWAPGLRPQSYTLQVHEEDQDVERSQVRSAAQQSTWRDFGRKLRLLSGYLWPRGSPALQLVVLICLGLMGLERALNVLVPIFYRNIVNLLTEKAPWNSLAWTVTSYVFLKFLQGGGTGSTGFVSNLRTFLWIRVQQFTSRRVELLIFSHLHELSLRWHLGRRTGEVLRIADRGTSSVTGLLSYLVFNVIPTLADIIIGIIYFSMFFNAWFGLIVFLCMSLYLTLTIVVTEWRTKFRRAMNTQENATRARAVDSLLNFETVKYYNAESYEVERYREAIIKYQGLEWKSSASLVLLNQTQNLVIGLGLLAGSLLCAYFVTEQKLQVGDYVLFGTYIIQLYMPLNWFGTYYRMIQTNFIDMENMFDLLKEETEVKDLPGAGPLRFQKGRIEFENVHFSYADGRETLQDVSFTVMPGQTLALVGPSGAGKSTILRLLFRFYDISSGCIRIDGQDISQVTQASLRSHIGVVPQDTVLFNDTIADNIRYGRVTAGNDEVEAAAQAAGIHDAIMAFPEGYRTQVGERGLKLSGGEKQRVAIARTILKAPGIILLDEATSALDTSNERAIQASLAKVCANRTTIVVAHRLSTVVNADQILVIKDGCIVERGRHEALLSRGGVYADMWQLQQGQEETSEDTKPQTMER
hiPSC survival = hiPSC single-cell survival enhancement; ATPlite luminescence; 100% = ROCK inhibitor wells, 0% = DMSO; survival enhancement, % at 20 µM; 360,000 compounds, 0.044% hits; in the data active means survival enhancement above about 18%;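 further: cells exposed to compounds for 16 hours before the ATP read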
DAGLB inhibitor = blocks human DAGLB lipase activity; Q8NCG7; HEK293T DAGLB membrane lysate, EnzChek fluorogenic substrate; inhibition, % at 5.17 µM; 340,000 compounds, 0.059% hits; AID 504411; in the data active means inhibition above about 34%;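 further: 0% = enzyme with vehicle and 100% = wells lacking enzyme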
TMEM16A reconf = TMEM16A (mouse) chloride channel inhibition, re-confirmation. shares compounds with TMEM16A inh. AID 652189. HEK293 TMEM16A/YFP-H148Q, iodide quench fluorescence; ionomycin added to raise cell calcium. 2,300 compounds, 39% hits. inhibition, % at 10 µM;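 active means mean duplicate percent inhibition, scaled so buffer wells are 0 and the reference blocker 100, over three buffer SD above buffer mean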
HEK293 Ca mobil = alters calcium mobilization in TMEM16A HEK293 cells, counter-screen; TMEM16A/YFP HEK293, Fluo4 calcium mobilization; calcium response (% of ionomycin), % at 10 µM; AID 652231; shares compounds with TMEM16A inh; 2,300 compounds, 2% hits;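 active means duplicate-averaged calcium signal over 20% of the ionomycin maximum, relative to buffer baseline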;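 further: each well's signal is peak minus trough fluorescence divided by its pre-addition baseline; 0% = buffer wells and 100% = ionomycin wells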
YFP-HEK293 quench = parental YFP-HEK293 iodide quench counter-screen activity | shares compounds with TMEM16A inh | YFP ratio F(max-min)/F0 at 10 µM | 2,300 tested, under 10 active | ionomycin | AID 652233;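 active means yellow fluorescent protein signal ratio exceeding the buffer control mean by over 5 SD of those controls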;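 further: ratio is mean of duplicate wells from kinetic YFP trace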
ClC-1 inh = rat ClC-1 inhibition, TMEM16A specificity screen | CHO ClC-1-YFP, iodide influx fluorescence quench; iodide control reads 0, buffer control 100 | AID 652236 | 2,300 tested, under 10 active | shares compounds with TMEM16A inh | ratio percent, % at 10 µM;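 active means duplicate-mean ratio percent above the mean of iodide-only control wells, which defines zero, plus 5 of their SD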;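 further: higher percent means stronger block of ClC-1 iodide influx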
Numbers without * were called inactive; i = inactive; nt = no result given.

SMILES	ANO1 activ	TMEM16A inh	ABCB6 inh MLPCN	hiPSC survival	DAGLB inhibitor	TMEM16A reconf	HEK293 Ca mobil	YFP-HEK293 quench	ClC-1 inh
O=C(C1CCC1)N1CCc2cc(S(=O)(=O)N3CCN(c4ccccn4)CC3)ccc21	i	i	79.0	-2.9	-2.3	i	i	-1.23	-4.5
CCOC(=O)CC1CCCCN1C(=O)c1cc(COc2cccc3cnccc23)on1 (stereo unspecified)	i	25*	91.0	-0.4	1.0	46.5%*	i	-1.06	-17.5
COc1cc2nc(CN3CCN(S(=O)(=O)c4ccccc4)CC3)[nH]c(=O)c2cc1OC	i	nt	101.0	-0.2	2.1	nt	nt	nt	nt
O=S(=O)(c1cccc2ccccc12)N1CCCCC1	i	nt	97.0	-0.5	-5.8	nt	nt	nt	nt
O=c1ccn(Cc2ccccc2)c(SCc2ccccc2)n1	i	nt	94.0	4.0	-1.7	nt	nt	nt	nt
O=C(CSCc1ccc(Cl)cc1)NCCSCc1ccco1	i	i	96.0	-0.9	-2.8	nt	nt	nt	nt
CCOC(=O)c1ccc(NC(=S)N2CCSC2c2ccc(Br)cc2)cc1 (stereo unspecified)	-6.5*	25*	96.0	-1.6	-2.9	81.5%*	i	-1.07	-2.0
CC1CC(C)CN(Cc2nc3c(c(=O)n(C)c(=O)n3C)n2CCN2CCOCC2)C1 (stereo unspecified)	i	100*	108.0	0.7	1.2	i	i	-1.24	-4.0
Fc1cccc(CCN2CCNC[C@@H]2c2ccccc2)c1	i	nt	98.0	0.4	0.0	nt	nt	nt	nt
CC(C)(Oc1ccc(Cl)cc1)C(=O)OCn1nnc2ccccc2c1=O	i	100*	94.0	2.0	-5.6	i	32.0%*	-1.06	-1.0
Cc1ccc(C2(C)NC(=O)N(CC(=O)N3c4ccccc4NC(=O)CC3C)C2=O)cc1 (stereo unspecified)	i	nt	95.0	-0.1	-1.1	nt	nt	nt	nt
O=S(=O)(NCCNc1ncc(C(F)(F)F)cc1Cl)C(F)(F)F	i	100*	96.0	-1.4	2.1	35.0%*	i	-1.06	-13.0
Cc1ccc(C)c(OCCC(=O)OCC(=O)Nc2ccc(C)c(S(=O)(=O)N3CCCCC3)c2)c1	i	25*	98.0	-0.4	-5.3	i	i	-1.08	-14.5
CCn1c(=O)n(CC)c2cc(S(=O)(=O)N3CCC(c4ccccc4)CC3)ccc21	i	100*	99.0	0.0	-7.0	i	i	-1.16	-24.5
Cc1cc(C)c(C2=CC(=O)C[C@H](c3ccc4c(c3)OCO4)C2)c(C)c1	i	nt	97.0	9.9	-1.8	nt	nt	nt	nt
COCCCN1C(=O)C(CC(=O)NCCc2ccccn2)CC(C(=O)N2CCOCC2)=C1C (stereo unspecified)	nt	nt	99.0	-1.0	1.4	nt	nt	nt	nt
Cc1n[nH]c(C)c1CCOc1ccc(C(C)C)cc1	i	25*	90.0	4.0	-0.5	i	i	-1.12	-18.5
N#Cc1c(C(F)(F)F)cc(-c2cccc(Cl)c2)[nH]c1=O	i	25*	100.0	0.4	14.0	28.5%*	i	-1.06	-8.5
N#Cc1c(C(F)(F)F)cc(-c2ccc(Cl)cc2)[nH]c1=O	i	100*	106.0	-1.7	13.9	28.5%*	i	-0.845	-19.5
CC(C)(C)c1ccc(C(=O)N2CCC2(C)C(=O)NS(=O)(=O)c2ccc(C#N)cc2)cc1 (stereo unspecified)	nt	nt	100.0	0.8	nt	nt	nt	nt	nt
CCOc1ccc(N/C(SCc2cccc([N+](=O)[O-])c2)=C(/C#N)C(N)=O)cc1	i	i	91.0	-0.8	0.7	nt	nt	nt	nt
N#CC1=C(N)NC(SCC(=O)c2ccc(Cl)cc2)=C(C#N)C12CCCC2	i	100*	102.0	0.6	0.1	i	i	-1.09	-6.0
COC1OC2COC(c3ccccc3)OC2C(OC(C)=O)C1OC(C)=O (stereo unspecified)	i	nt	92.0	-1.6	0.1	nt	nt	nt	nt

Source: PubChem
